Assay results taken from PMC5540273 (PLoS ONE, 2017).
“And” between values parts separate entries of the source, which are not always exact repeats. Equal values may be shown once. Read-outs that look alike come from different tables or passages of the source.

What was measured:
Conditions in all cases: n = 1
CDK4 = tested on: CDK4
CDK5 = tested on: CDK5
CDK7 = tested on: CDK7
CDK8 = tested on: CDK8
CDK9 = tested on: CDK9
CDKL1 = tested on: CDKL1
CDKL2 = tested on: CDKL2
CDKL3 = tested on: CDKL3
CDKL5 = tested on: CDKL5
CHEK1 = tested on: CHEK1
CHEK2 = tested on: CHEK2
CIT = tested on: CIT
CLK1 = tested on: CLK1
CLK2 = tested on: CLK2
CLK3 = tested on: CLK3
CLK4 = tested on: CLK4
CSF1R-autoinhibited = tested on: CSF1R-autoinhibited
CSF1R = tested on: CSF1R
CSK = tested on: CSK
CSNK1A1L = tested on: CSNK1A1L
[1] = concentration: 1 μM, replicates: in singlicate
[2] = concentration: 1 μM,replicates: in singlicate, 1 µM
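Also: KINOMEscan kinase panel screen.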

Cl.c1ccc(-c2n[nH]cc2-c2ccnc(-c3ccc(CN4CCOCC4)cc3)c2)nc1 [GW776245]
%Inh (CDK4; [1]): 0%
%Inh (CDK5; [1]): 12%
%Inh (CDK7; [1]): 0%
%Inh (CDK8; [1]): 52%
%Inh (CDK9; [1]): 0%
%Inh (CDKL1; [1]): 59%
%Inh (CDKL2; [1]): 9%
%Inh (CDKL3; [1]): 6%
%Inh (CDKL5; [1]): 0%
%Inh (CHEK1; [1]): 0%
%Inh (CHEK2; [1]): 0%
%Inh (CIT; [1]): 10%
%Inh (CLK1; [1]): 0%
%Inh (CLK2; [1]): 10%
%Inh (CLK3; [1]): 0%
%Inh (CLK4; [1]): 0%
%Inh (CSF1R-autoinhibited; [1]): 0%
%Inh (CSF1R; [1]): 0%
%Inh (CSK; [1]): 10%
%Inh (CSNK1A1L; [1]): 1%

Cc1ccc(NC(=O)Nc2cc(C(C)(C)C)nn2-c2ccccc2)cc1 [GSK1014915]
%Inh (CDK4; [1]): 0%
%Inh (CDK5; [1]): 8%
%Inh (CDK7; [1]): 0%
%Inh (CDK8; [1]): 58%
%Inh (CDK9; [1]): 14%
%Inh (CDKL1; [1]): 15%
%Inh (CDKL2; [1]): 13%
%Inh (CDKL3; [1]): 0%
%Inh (CDKL5; [1]): 14%
%Inh (CHEK1; [1]): 24%
%Inh (CHEK2; [1]): 0%
%Inh (CIT; [1]): 29%
%Inh (CLK1; [1]): 33%
%Inh (CLK2; [1]): 0%
%Inh (CLK3; [1]): 14%
%Inh (CLK4; [1]): 15%
%Inh (CSF1R-autoinhibited; [1]): 0%
%Inh (CSF1R; [1]): 30%
%Inh (CSK; [1]): 0%
%Inh (CSNK1A1L; [1]): 9%

Cc1cc(N2Cc3ccccc3C2)nc(Nc2ccc(S(=O)(=O)N3CCOCC3)cc2)n1.Cl [GSK1669917]
%Inh (CDK4; [1]): 0%
%Inh (CDK5; [1]): 0%
%Inh (CDK7; [1]): 0%
%Inh (CDK8; [1]): 33%
%Inh (CDK9; [1]): 0%
%Inh (CDKL1; [1]): 0%
%Inh (CDKL2; [1]): 0%
%Inh (CDKL3; [1]): 0%
%Inh (CDKL5; [1]): 6%
%Inh (CHEK1; [1]): 0%
%Inh (CHEK2; [1]): 0%
%Inh (CIT; [1]): 0%
%Inh (CLK1; [1]): 9%
%Inh (CLK2; [1]): 0%
%Inh (CLK3; [1]): 1%
%Inh (CLK4; [1]): 11%
%Inh (CSF1R-autoinhibited; [1]): 0%
%Inh (CSF1R; [1]): 4%
%Inh (CSK; [1]): 0%
%Inh (CSNK1A1L; [1]): 0%

Cc1ccc(NC(=O)Nc2cccc(C(F)(F)F)c2)cc1 [GSK955403]
%Inh (CDK4; 1 µM): 0%
%Inh (CDK5; 1 µM): 0%
%Inh (CDK7; 1 µM): 12%
%Inh (CDK8; 1 µM): 0%
%Inh (CDK9; 1 µM): 0%
%Inh (CDKL1; 1 µM): 14%
%Inh (CDKL2; 1 µM): 0%
%Inh (CDKL3; 1 µM): 4%
%Inh (CDKL5; 1 µM): 0%
%Inh (CHEK1; 1 µM): 5%
%Inh (CHEK2; 1 µM): 0%
%Inh (CIT; 1 µM): 29%
%Inh (CLK1; 1 µM): 3%
%Inh (CLK2; 1 µM): 36%
%Inh (CLK3; 1 µM): 0%
%Inh (CLK4; 1 µM): 0%
%Inh (CSF1R-autoinhibited; 1 µM): 0%
%Inh (CSF1R; 1 µM): 0%
%Inh (CSK; 1 µM): 28%
%Inh (CSNK1A1L; 1 µM): 0%

O=C(Nc1n[nH]c2nc(-c3nccs3)c(Br)cc12)C1CCCC1 [SB-742609]
%Inh (CDK4; [1]): 81%
%Inh (CDK5; [1]): 0%
%Inh (CDK7; [1]): 73%
%Inh (CDK8; [1]): 0%
%Inh (CDK9; [1]): 100%
%Inh (CDKL1; [1]): 0%
%Inh (CDKL2; [1]): 88%
%Inh (CDKL3; [1]): 0%
%Inh (CDKL5; [1]): 0%
%Inh (CHEK1; [1]): 0%
%Inh (CHEK2; [1]): 0%
%Inh (CIT; [1]): 36%
%Inh (CLK1; [1]): 22%
%Inh (CLK2; [1]): 0%
%Inh (CLK3; [1]): 4%
%Inh (CLK4; [1]): 0%
%Inh (CSF1R-autoinhibited; [1]): 0%
%Inh (CSF1R; [1]): 3%
%Inh (CSK; [1]): 0%
%Inh (CSNK1A1L; [1]): 6%

Cn1ccc2ncnc(Oc3ccc(Nc4nc5ccccc5[nH]4)cc3)c21
%Inh (CDK4; [1]): 0%
%Inh (CDK5; [1]): 0%
%Inh (CDK7; [1]): 0%
%Inh (CDK8; [1]): 6%
%Inh (CDK9; [1]): 0%
%Inh (CDKL1; [1]): 18%
%Inh (CDKL2; [1]): 0%
%Inh (CDKL3; [1]): 11%
%Inh (CDKL5; [1]): 0%
%Inh (CHEK1; [1]): 0%
%Inh (CHEK2; [1]): 23%
%Inh (CIT; [1]): 8%
%Inh (CLK1; [1]): 0%
%Inh (CLK2; [1]): 12%
%Inh (CLK3; [1]): 0%
%Inh (CLK4; [1]): 0%
%Inh (CSF1R-autoinhibited; [1]): 0%
%Inh (CSF1R; [1]): 17%
%Inh (CSK; [1]): 0%
%Inh (CSNK1A1L; [1]): 8%

Cc1cc(NCC(c2ccccc2)c2ccccc2)nc(NCc2ccc(C(F)(F)F)cc2)n1 [GW497681]
%Inh (CDK4; [1]): 0%
%Inh (CDK5; [1]): 0%
%Inh (CDK7; [1]): 0%
%Inh (CDK8; [1]): 28%
%Inh (CDK9; [1]): 0%
%Inh (CDKL1; [1]): 0%
%Inh (CDKL2; [1]): 12%
%Inh (CDKL3; [1]): 0%
%Inh (CDKL5; [1]): 0%
%Inh (CHEK1; [1]): 0%
%Inh (CHEK2; [1]): 18%
%Inh (CIT; [1]): 30%
%Inh (CLK1; [1]): 15%
%Inh (CLK2; [1]): 0%
%Inh (CLK3; [1]): 37%
%Inh (CLK4; [1]): 15%
%Inh (CSF1R-autoinhibited; [1]): 30%
%Inh (CSF1R; [1]): 6%
%Inh (CSK; [1]): 0%
%Inh (CSNK1A1L; [1]): 2%

CC(C)(C)c1ccc(C(=O)Nc2cn3cc(Cl)ccc3n2)cc1
%Inh (CDK4; [1]): 0%
%Inh (CDK5; [1]): 18%
%Inh (CDK7; [1]): 0%
%Inh (CDK8; [1]): 7%
%Inh (CDK9; [1]): 0%
%Inh (CDKL1; [1]): 19%
%Inh (CDKL2; [1]): 0%
%Inh (CDKL3; [1]): 0%
%Inh (CDKL5; [1]): 0%
%Inh (CHEK1; [1]): 0%
%Inh (CHEK2; [1]): 2%
%Inh (CIT; [1]): 27%
%Inh (CLK1; [1]): 75%
%Inh (CLK2; [1]): 29%
%Inh (CLK3; [1]): 2%
%Inh (CLK4; [1]): 75%
%Inh (CSF1R-autoinhibited; [1]): 14%
%Inh (CSF1R; [1]): 1%
%Inh (CSK; [1]): 0%
%Inh (CSNK1A1L; [1]): 0%

CSc1nn2c(=O)cc(N3CCOCC3)nc2n1Cc1cccc(C(F)(F)F)c1C [GSK2363608]
%Inh (CDK4; [2]): 15% and 0%
%Inh (CDK7; [2]): 7% and 0%
%Inh (CDK9; [2]): 7% and 0%
%Inh (CDKL2; [2]): 17% and 30%
%Inh (CHEK1; [2]): 4% and 11%
%Inh (CIT; [2]): 23% and 2%
%Inh (CLK1; [2]): 43% and 31%
%Inh (CLK3; [2]): 0% and 6%
%Inh (CLK4; [2]): 17% and 0%
%Inh (CSF1R; [2]): 23% and 9%
%Inh (CSK; [2]): 11% and 0%
%Inh (CSNK1A1L; [2]): 8% and 7%
